Assay results as given in PubChem BioAssay (Tox21).
Records with an inconclusive call do not appear. A call without a number means that no potency is given here. Where a structure was tested more than once in an assay, its records may differ in their call. Calls of active or inactive are those of the source. Unless noted, the call rests on the fitted dose curve.

Tests used:
Aromatase (Homo sapiens) = Aromatase (Homo sapiens) (UniProt P11511); experiment: qHTS assay to identify aromatase inhibitors (AID 743083; active means well fitted curve in the direction sought with a large enough effect in the repeat runs; an effect the other way counts as inactive or inconclusive; further: nearly all actives have a fitted effect of over 55% in size; further: potency means the concentration at half of the fitted maximal effect)
[1] = qHTS assay to identify small molecule antagonists of the retinoic acid receptor (RAR) signaling pathway (AID 1159552; active means well fitted curve in the direction sought with a large enough effect in the repeat runs; an effect the other way counts as inactive or inconclusive; further: nearly all actives have a fitted effect of over 50% in size; further: potency means the concentration at half of the fitted maximal effect)
How it was run: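 Antagonism of retinol-induced RARE reporter activity was measured in C3RL4 cells. Exposure to compounds and 1 uM final retinol lasted 6 hr at 37 C, with luminescence as endpoint.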

[2] = qHTS assay to identify small molecule agonists of H2AX (AID 1224845; active means well fitted activation curve with a large enough effect in the signal ratio in the repeat runs, not every such curve was filed as active; the % refers to the signal ratio)
How it was run: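 Wild-type CHO-K1 cells plated overnight, then exposed 3 hr at 37C to compounds at 15 concentrations (0.76% DMSO). Lysed, then HTRF anti-pH2AX(S139)-cryptate/anti-H2AX-d2 detection after 24 hr at room temperature; emissions 665 and 620 nm.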

[3] = Caspase-3/7 induction in HepG2 cells by small molecules, qHTS assay (AID 1346978; active means well fitted curve in the direction sought with a large enough effect in the repeat runs; an effect the other way counts as inactive or inconclusive; further: nearly all actives have a fitted effect of over 15% in size; further: potency means the concentration at half of the fitted maximal effect)
How it was run: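 Wild-type HepG2 cells (2,000/well) were settled 5 h at 37 C, 5% CO2, then exposed to compounds in DMSO for 17 h. Caspase-3/7 activity was read by luminescence 30 min after adding Caspase-Glo 3/7 reagent at room temperature.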

[4] = target: Acetylcholinesterase (Homo sapiens) (UniProt P22303); experiment: Acetylcholinesterase (AChE) small molecule antagonists: colormetric cell-based qHTS assay (AID 1347395); further: nearly all actives have a fitted effect of over 30% in size
How it was run: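 Homogeneous whole-cell format. SH-SY5Y cells seeded overnight, dosed with compound (30 min, 37 C, 5% CO2), then given DTNB/acetylthiocholine cocktail for 90 min at 37 C; colorimetric signal.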

[5] = target: Acetylcholinesterase (Homo sapiens) (UniProt P22303); experiment: Acetylcholinesterase (AChE) small molecule antagonists: enzyme-based qHTS assay (AID 1347397); conditions: Potency: AChE enzyme activity inhibition; outcome: AChE enzyme activity inhibition; further: nearly all actives have a fitted effect of over 55% in size
How it was run: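 Tox21 library chemicals are tested in qHTS format against recombinant human AChE. The enzyme, dispensed at 50 mU/mL, sits with compound for 30 min at room temperature. A DTNB–acetylthiocholine cocktail follows, and colour is read after 10 min.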

[6] = target: Acetylcholinesterase (Homo sapiens) (UniProt P22303); experiment: Acetylcholinesterase (AChE) small molecule antagonists: fluorescence cell-based qHTS assay (AID 1347398); conditions: Potency: AChE activity; outcome: AChE activity; further: nearly all actives have a fitted effect of over 50% in size; further: potency means the concentration at half of the fitted maximal effect
How it was run: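 Cellular AChE inhibition: SH-SY5Y cells treated with test chemical for 30 min at 37 C, then acetylthiocholine hydrolysis followed over 40 min at room temperature via thiocholine-reactive Thiolite Green fluorescence (490/520 nm).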

[7] = target: Acetylcholinesterase (Homo sapiens) (UniProt P22303); experiment: Acetylcholinesterase (AChE) small molecule antagonists: enzyme-based qHTS assay with human liver microsomes (AID 1347399); conditions: Potency: qHTS inhibition; outcome: qHTS inhibition; further: nearly all actives have a fitted effect of over 60% in size
How it was run: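 Recombinant human AChE (50 mU/mL in the enzyme mix) and human liver microsomes (0.25 mg/mL final) were preincubated with compound and NADPH (0.25 mg/mL final) for 30 min at 37 C. Acetylthiocholine/DTNB was then added; thiocholine was read colorimetrically after 10 min at room temperature.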

[8] = target: Aryl hydrocarbon receptor (Homo sapiens) (UniProt P35869); experiment: qHTS assay to identify small molecule that activate the aryl hydrocarbon receptor (AhR) signaling pathway (AID 743085; active means well fitted curve in the direction sought with a large enough effect in the repeat runs; an effect the other way counts as inactive or inconclusive; further: nearly all actives have a fitted effect of over 15% in size; further: potency means the concentration at half of the fitted maximal effect;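 on activation: HG2L7.5c1 human HepG2 liver cells with stably integrated DRE-driven firefly reporter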)
How it was run: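 A multiplexed format paired cell viability (CellTiter-Fluor fluorescence) with AhR-dependent luciferase output (ONE-Glo luminescence) in the same wells of HepG2 DRE-luc cells after 24 h compound exposure at 37C.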

[9] = A CellTox Green Cytotoxicity Assay to monitor cytotoxicity in HepG2 cells - 0 hour (AID 1224882; active means well fitted curve in the direction sought with a large enough effect in the repeat runs; an effect the other way counts as inactive or inconclusive; further: nearly all actives have a fitted effect of over 35% in size)
How it was run: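 First, HepG2 cells (600/well) mixed with reagent were plated; second, after 5 h at 37 C they received compounds via pintool; third, fluorescence was measured at 0 h through 40 h at 8 h intervals.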

[10] = qHTS assay to identify small molecule HDAC inhibitors (AID 1259364; active means well fitted curve in the direction sought with a large enough effect in the repeat runs; an effect the other way counts as inactive or inconclusive;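 further: wild-type HCT-116 cells with endogenous class I/II HDAC activity; top concentration of the series differs between compounds; nearly all actives have a fitted effect of over 45% in size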)
How it was run: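 Quantitative high-throughput format: overnight-seeded HCT-116 cells got compounds for 2 hr at 37C; HDAC-Glo I/II reagent added, 30 min RT, luminescence measured.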

[11] = qHTS assay to identify small molecule agonists of the sonic hedgehog signaling (Shh) pathway (AID 1259368);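 further: NIH/3T3-derived 3T3Gli1-Luc cells carrying a stable Gli1-driven firefly luciferase reporter; nearly all actives have a fitted effect of over 15% in size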
How it was run: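 Quantitative high-throughput format using a Gli1-driven firefly luciferase reporter line derived from NIH/3T3 cells. After a 24 hr compound treatment at 37 C and 5% CO2, luminescence reported Gli1 response element activity.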

[12] = Caspase-3/7 induction in CHO-K1 cells by small molecules, qHTS assay (AID 1346980; active means well fitted curve in the direction sought with a large enough effect in the repeat runs; an effect the other way counts as inactive or inconclusive; further: nearly all actives have a fitted effect of over 15% in size)
How it was run: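 Wild-type cells were seeded at 1,500 per well and settled 5 hr at 37 C, 5% CO2, then exposed to DMSO-dissolved compounds for 17 hr. Caspase-Glo 3/7 reagent was added, and luminescence was read after 30min at room temperature.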

[13] = qHTS assay to identify small molecule agonists of the estrogen related receptor (ERR) signaling pathway from Tox21 library (AID 1224849); conditions: ERR reporter cell line, ONE-Glo luciferase, 18 h; at 92.4 µM (top of the series) unless noted; further: nearly all actives have a fitted effect of over 15% in size
How it was run: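 Quantitative HTS in agonist format: NTP ERR cell line, compounds transferred in DMSO after 6 h plating, 18 h incubation at 37 C, ONE-Glo luminescence endpoint.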

Chain of Acetylcholinesterase (Homo sapiens) (P22303 whole entry, looked up): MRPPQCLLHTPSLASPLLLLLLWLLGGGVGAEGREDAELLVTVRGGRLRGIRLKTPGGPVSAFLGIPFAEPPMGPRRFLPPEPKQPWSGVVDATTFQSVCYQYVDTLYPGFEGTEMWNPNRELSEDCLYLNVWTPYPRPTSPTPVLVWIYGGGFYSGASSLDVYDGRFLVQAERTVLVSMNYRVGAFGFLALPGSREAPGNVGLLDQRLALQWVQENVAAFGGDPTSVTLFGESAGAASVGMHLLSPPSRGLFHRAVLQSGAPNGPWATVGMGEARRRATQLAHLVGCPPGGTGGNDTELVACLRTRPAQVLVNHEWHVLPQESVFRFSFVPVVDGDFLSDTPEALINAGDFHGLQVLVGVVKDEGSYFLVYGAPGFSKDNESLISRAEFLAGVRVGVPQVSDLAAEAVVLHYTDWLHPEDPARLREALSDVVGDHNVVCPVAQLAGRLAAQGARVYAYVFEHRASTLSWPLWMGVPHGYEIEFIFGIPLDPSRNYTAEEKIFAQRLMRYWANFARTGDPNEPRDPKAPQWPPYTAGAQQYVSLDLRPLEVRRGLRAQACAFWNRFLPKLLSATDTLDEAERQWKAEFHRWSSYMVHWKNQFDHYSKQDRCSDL
Chain of Aromatase (Homo sapiens) (P11511 whole entry, looked up): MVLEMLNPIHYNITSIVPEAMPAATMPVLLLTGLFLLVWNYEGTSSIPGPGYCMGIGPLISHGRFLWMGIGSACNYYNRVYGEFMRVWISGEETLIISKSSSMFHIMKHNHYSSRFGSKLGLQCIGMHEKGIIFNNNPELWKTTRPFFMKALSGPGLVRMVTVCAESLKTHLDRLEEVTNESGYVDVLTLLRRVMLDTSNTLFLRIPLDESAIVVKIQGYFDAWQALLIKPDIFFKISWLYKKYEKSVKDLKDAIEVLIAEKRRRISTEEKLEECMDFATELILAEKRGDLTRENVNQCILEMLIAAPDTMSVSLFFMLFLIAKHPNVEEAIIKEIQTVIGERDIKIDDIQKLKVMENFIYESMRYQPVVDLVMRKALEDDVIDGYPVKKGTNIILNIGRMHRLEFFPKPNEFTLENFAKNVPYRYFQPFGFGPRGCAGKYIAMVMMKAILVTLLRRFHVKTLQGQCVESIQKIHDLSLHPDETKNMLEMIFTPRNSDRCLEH
Chain of Aryl hydrocarbon receptor (Homo sapiens) (P35869 whole entry, looked up): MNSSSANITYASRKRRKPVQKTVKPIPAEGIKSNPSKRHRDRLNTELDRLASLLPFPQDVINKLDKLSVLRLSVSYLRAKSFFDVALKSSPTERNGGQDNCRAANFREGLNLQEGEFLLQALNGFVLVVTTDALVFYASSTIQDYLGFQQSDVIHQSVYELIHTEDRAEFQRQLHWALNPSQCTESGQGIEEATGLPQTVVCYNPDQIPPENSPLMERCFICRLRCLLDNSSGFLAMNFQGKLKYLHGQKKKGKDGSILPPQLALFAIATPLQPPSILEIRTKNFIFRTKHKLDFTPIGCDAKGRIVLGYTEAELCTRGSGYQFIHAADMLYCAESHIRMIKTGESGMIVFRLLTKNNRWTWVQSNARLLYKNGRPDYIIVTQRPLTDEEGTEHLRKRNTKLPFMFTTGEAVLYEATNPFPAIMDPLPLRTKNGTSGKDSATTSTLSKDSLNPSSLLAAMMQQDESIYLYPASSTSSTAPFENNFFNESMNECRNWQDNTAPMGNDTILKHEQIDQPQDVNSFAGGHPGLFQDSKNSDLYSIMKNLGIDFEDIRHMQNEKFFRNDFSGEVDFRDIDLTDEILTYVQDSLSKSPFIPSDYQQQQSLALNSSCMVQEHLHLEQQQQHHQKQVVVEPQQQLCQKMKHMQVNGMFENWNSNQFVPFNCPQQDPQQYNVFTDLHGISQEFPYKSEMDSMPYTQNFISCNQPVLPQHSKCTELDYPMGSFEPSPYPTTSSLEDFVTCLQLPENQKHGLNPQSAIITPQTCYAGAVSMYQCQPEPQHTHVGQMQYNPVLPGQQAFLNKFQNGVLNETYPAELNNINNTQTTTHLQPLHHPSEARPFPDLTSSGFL

Cc1cccc(C)c1[N+](=O)[O-]
Potency (Aromatase (Homo sapiens)): inactive | Potency [1]: inactive | Potency [2]: inactive | Potency [3]: inactive | Potency [4]: inactive | Potency [5]: inactive | Potency [6]: inactive | Potency [7]: inactive

Clc1ccccc1-c1ccccc1Cl
Potency (Aromatase (Homo sapiens)): 78.1 µM (active) | Potency [8]: inactive | Potency [1]: inactive | Potency [9]: inactive | outcome [10]: inactive | outcome [11]: inactive | Potency [3]: inactive | outcome [12]: inactive | Potency [4]: inactive | Potency [5]: inactive | Potency [6]: inactive | Potency [7]: inactive

CC(C)=O
Potency (Aromatase (Homo sapiens)): inactive | Potency [1]: inactive | Potency [4]: inactive | Potency [5]: inactive | Potency [6]: inactive | Potency [7]: inactive

c1ccncc1
Potency (Aromatase (Homo sapiens)): inactive | Potency [8]: inactive | Potency [3]: inactive | outcome [4]: inactive | outcome [5]: inactive | outcome [6]: inactive | outcome [7]: inactive

Brc1ccc(-c2ccccc2)cc1
Potency (Aromatase (Homo sapiens)): inactive | Potency [1]: inactive | Potency [4]: inactive | Potency [5]: inactive | Potency [6]: inactive | Potency [7]: inactive

Cc1cccc([N+](=O)[O-])c1C
Potency (Aromatase (Homo sapiens)): inactive | Potency [1]: inactive | Potency [2]: inactive | Potency [3]: inactive | Potency [4]: inactive | Potency [5]: inactive | Potency [6]: inactive | Potency [7]: inactive

Nc1cccc(C(F)(F)F)c1
Potency (Aromatase (Homo sapiens)): inactive | Potency [1]: inactive | Potency [4]: inactive | Potency [5]: inactive | Potency [6]: inactive | Potency [7]: inactive

Cc1ccc(N)c([N+](=O)[O-])c1
Potency (Aromatase (Homo sapiens)): inactive | Potency [1]: inactive | Potency [4]: inactive | Potency [5]: inactive | Potency [6]: inactive | Potency [7]: inactive

CC(CCl)OP(=O)(OC(C)CCl)OC(C)CCl (stereo not given)
Potency (Aromatase (Homo sapiens)): inactive | Potency [1]: inactive | activity change, positive = activation [13]: -19.5% (inactive) | Potency [4]: inactive | Potency [5]: inactive | Potency [6]: inactive

Oc1c(Cl)ccc(Cl)c1Cl
Potency (Aromatase (Homo sapiens)): inactive | Potency [8]: inactive | Potency [1]: inactive | Potency [3]: inactive | Potency [4]: inactive | Potency [5]: inactive | Potency [6]: inactive | Potency [7]: inactive

Brc1ccc(Br)c(Br)c1
Potency (Aromatase (Homo sapiens)): inactive | Potency [8]: inactive | Potency [1]: inactive | Potency [2]: inactive | Potency [3]: inactive | Potency [4]: inactive | Potency [5]: inactive | Potency [6]: inactive | Potency [7]: inactive

CCc1cccc(CC)c1N
Potency (Aromatase (Homo sapiens)): inactive | Potency [8]: inactive | Potency [2]: inactive | Potency [4]: inactive | Potency [5]: inactive | Potency [6]: inactive | Potency [7]: inactive

O=[N+]([O-])c1ccc2ncccc2c1
Potency [1]: inactive | Potency [4]: inactive | Potency [5]: inactive | Potency [6]: inactive | Potency [7]: inactive

Nc1ccc2c3c(cccc13)-c1ccccc1-2
Potency (Aromatase (Homo sapiens)): inactive | Potency [8]: 21.9 µM (active) | Potency [1]: inactive | Potency [4]: inactive | Potency [5]: inactive | Potency [6]: inactive | Potency [7]: inactive

CCCCCCCC#N
Potency (Aromatase (Homo sapiens)): inactive | Potency [1]: inactive | Potency [2]: inactive | Potency [3]: inactive | Potency [4]: inactive | Potency [5]: inactive | Potency [6]: inactive | Potency [7]: inactive

Nc1ccc(Cl)cc1Cl
Potency [1]: inactive | Potency [2]: inactive | activity change, positive = activation [13]: -4.05% (inactive) | Potency [3]: inactive | Potency [4]: inactive | Potency [5]: inactive | Potency [6]: inactive | Potency [7]: inactive

O=C(O)C(c1ccc(Cl)cc1)c1ccc(Cl)cc1
Potency (Aromatase (Homo sapiens)): inactive | Potency [8]: inactive | Potency [3]: inactive | Potency [4]: inactive | Potency [5]: inactive | Potency [6]: inactive | Potency [7]: inactive

CC(CCl)OC(C)CCl (stereo not given)
Potency (Aromatase (Homo sapiens)): inactive | Potency [4]: inactive | Potency [5]: inactive | Potency [6]: inactive | Potency [7]: inactive

C1=CC2C3C=CC(C3)C2C1 (stereo not given)
Potency (Aromatase (Homo sapiens)): inactive | Potency [1]: inactive | Potency [4]: inactive | Potency [5]: inactive | Potency [6]: inactive | Potency [7]: inactive

CCc1cccc(C)c1N
Potency (Aromatase (Homo sapiens)): inactive | Potency [8]: inactive | Potency [1]: inactive | Potency [2]: inactive | activity change, positive = activation [13]: 10.2% (inactive) | Potency [4]: inactive | Potency [5]: inactive | Potency [6]: 34.5 µM (active) and inactive | Potency [7]: inactive

Oc1ccc(Cl)cc1Cc1cc(Cl)ccc1O
Potency (Aromatase (Homo sapiens)): 31.2 µM (active) | Potency [8]: inactive | Potency [1]: 26.6 µM (active) | Potency [4]: inactive | Potency [5]: inactive | Potency [6]: inactive | Potency [7]: inactive

COc1ccc(CCN2CCC(Nc3nc4ccccc4n3Cc3ccc(F)cc3)CC2)cc1
Potency (Aromatase (Homo sapiens)): 21.1 µM (active) | Potency [1]: 1.25 µM (active) | Potency [3]: 26.6 µM (active)

C=CC(=O)OCCCCCCCC(C)C
Potency (Aromatase (Homo sapiens)): inactive | Potency [8]: inactive | Potency [1]: inactive | Potency [2]: inactive | Potency [4]: inactive | Potency [5]: inactive | Potency [6]: inactive | Potency [7]: inactive

Fc1c(F)c(F)c(Br)c(F)c1F
Potency (Aromatase (Homo sapiens)): inactive | Potency [1]: inactive | Potency [3]: inactive | Potency [4]: inactive | Potency [5]: inactive | Potency [6]: inactive | Potency [7]: inactive

OCC(CBr)(CBr)CBr
Potency (Aromatase (Homo sapiens)): inactive | Potency [1]: inactive | Potency [2]: inactive | Potency [3]: inactive | Potency [4]: inactive | Potency [5]: inactive | Potency [6]: inactive | Potency [7]: inactive

Brc1ccccc1-c1ccccc1
Potency [1]: inactive | activity change, positive = activation [13]: -1.58% (inactive) | Potency [3]: inactive | Potency [4]: inactive | Potency [5]: inactive | Potency [6]: inactive | Potency [7]: inactive

Oc1cc(Cl)cc(Cl)c1Cl
Potency [8]: 24.9 µM (active) | Potency [1]: 62.6 µM (active) | Potency [3]: inactive | Potency [4]: inactive | Potency [5]: inactive | Potency [6]: inactive | Potency [7]: inactive

C=CC(=O)OCCCC
Potency (Aromatase (Homo sapiens)): inactive | Potency [4]: inactive | Potency [5]: inactive | Potency [6]: inactive | Potency [7]: inactive

O=[N+]([O-])c1cc(C(F)(F)F)ccc1Cl
Potency (Aromatase (Homo sapiens)): inactive | activity change, positive = activation [13]: -5.28% (inactive) | Potency [4]: inactive | Potency [6]: inactive | Potency [7]: inactive

Cc1ccccc1N=O
Potency [1]: inactive | Potency [3]: inactive | Potency [4]: inactive | Potency [5]: inactive | Potency [6]: inactive | Potency [7]: inactive

Brc1c2ccccc2cc2ccccc12
Potency (Aromatase (Homo sapiens)): inactive | Potency [8]: inactive | Potency [1]: inactive | Potency [3]: inactive | Potency [4]: inactive | Potency [5]: inactive | Potency [6]: inactive | Potency [7]: inactive
